The source of these data is PubChem BioAssay (EPA / NIEHS).

In test [1] the target is T1, Estrogen receptor (Homo sapiens) + Estrogen receptor beta (Homo sapiens) (UniProt P03372+Q92731). In words: OT_ER_ERaERb_0480: Odyssey Thera (OT) 8-hour HEK293T Protein-Complementation Assay for Estrogen Receptor-alpha/-beta Heterodimer (AID 2283352). The method, boiled down:
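Compound added to HEK293T cells carrying split-reporter-tagged ER-alpha and ER-beta LBDs, incubated 8 hours, then imaged by laser scanning cytometer. Signal rise in nucleus, or nucleus and cytoplasm, over vehicle was fitted in the positive direction.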

Test [2] deals with T1, Estrogen receptor (Homo sapiens) + Estrogen receptor beta (Homo sapiens). In words: OT_ER_ERaERb_1440: Odyssey Thera (OT) 24-hour HEK293T Protein-Complementation Assay for Estrogen Receptor-alpha/-beta Homodimer (AID 2283356).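 Note: heteromer of ER alpha and ER beta binding domains; hits raise reporter fluorescence and both agonists and antagonists give an increase.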 The method in brief:
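Stable HEK293T PCA line, ERα LBD 310-547 + ERβ LBD 263-489 fused to reporter fragments; 24 h treatment; fluorescence read by laser scanning cytometry; positive fitting direction relative to DMSO.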

Test [3] concerns the target Retinoic acid receptor alpha (Homo sapiens) (UniProt P10276). Kind of test: NVS_NR_hRAR_Antagonist: NovaScreen (NVS) Nuclear Receptor Binding Assay for human Retinoic Acid Alpha Receptor Antagonism (RAR) (AID 2283358). The method in brief:
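Chemicals were first tested in duplicate at 25 uM, then actives in concentration series, in a cell-free TR-FRET antagonist binding format. Measurements were taken 2 hours after dosing and loss of signal was evaluated against DMSO controls.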

The target of test [4] is Nuclear receptor subfamily 1 group I member 2 (Homo sapiens) (UniProt O75469). In words: NVS_NR_hPXR: NovaScreen (NVS) Nuclear Receptor Binding Assay for human Pregnane X Receptor (PXR) (AID 2283365).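 Note: a drop in FRET signal versus DMSO baseline means the compound binds.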 The method in brief: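 Human PXR protein, cell-free; compound added, incubated 2 h, TR-FRET read. Signal decrease vs DMSO = binding. Screened 25 uM duplicate, actives re-run as dilution series.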
Chain of Nuclear receptor subfamily 1 group I member 2 (Homo sapiens) (O75469 whole entry, looked up): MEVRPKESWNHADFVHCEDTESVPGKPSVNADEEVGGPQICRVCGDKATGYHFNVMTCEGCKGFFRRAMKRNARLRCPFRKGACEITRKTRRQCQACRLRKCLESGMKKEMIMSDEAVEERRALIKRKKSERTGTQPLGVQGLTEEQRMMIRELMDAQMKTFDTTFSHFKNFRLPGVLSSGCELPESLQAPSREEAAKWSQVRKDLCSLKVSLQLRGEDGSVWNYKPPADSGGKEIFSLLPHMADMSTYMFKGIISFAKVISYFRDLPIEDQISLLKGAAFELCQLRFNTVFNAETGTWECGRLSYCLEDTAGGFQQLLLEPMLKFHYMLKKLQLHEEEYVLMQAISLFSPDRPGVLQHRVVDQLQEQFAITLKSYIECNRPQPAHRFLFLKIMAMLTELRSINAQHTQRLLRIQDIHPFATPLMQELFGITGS

Test [5] has as its target Peroxisome proliferator-activated receptor gamma (Homo sapiens) (UniProt P37231). In words: NVS_NR_hPPARg: NovaScreen (NVS) Nuclear Receptor Binding Assay for human Peroxisome Proliferator-activated Receptor gamma (PPARg) (AID 2283370). The method in brief:
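Chemicals were tested first in duplicate at 25 uM, then in concentration series if active. Binding to cell-free PPARg protein was measured by fluorescence polarization after 2 h, with loss of signal scored against DMSO.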

Test [6] addresses Glucocorticoid receptor (Homo sapiens) (UniProt P04150). In words: NVS_NR_hGR: NovaScreen (NVS) Nuclear Receptor Binding Assay for human Glucocorticoid Receptor (GR) (AID 2283363). The method, boiled down: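 Single-readout cell-free binding: radioligand plus extracted receptor, 16-hour dosing, filter radiodetection; 25 uM duplicate primary, concentration series secondary.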
Test [7] has as its target human Norepinephrine Transporter (NET), SLC6A2 (gene 6530) (UniProt P23975). Kind of test: NVS_TR_hNET: NovaScreen (NVS) Transporter Assay for human Norepinephrine Transporter (NET) (AID 2283377).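 For AC50: displacement of radioligand from human NET seen as loss of scintillation signal.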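 Note: cell-free membrane protein extracted from CHO cells expressing human NET.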 The method in brief: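 In this cell-free binding screen, chemicals at 25 uM (duplicate) compete with a radioligand for CHO-derived human NET over 1 hour, with filter-based radiodetection.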

Test [8] has as its target Estrogen receptor beta (Homo sapiens) (UniProt Q92731). In words: OT_ER_ERbERb_0480: Odyssey Thera (OT) 8-hour HEK293T Protein-Complementation Assay for Estrogen Receptor-beta/-beta Homodimer (AID 2283357).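 Note: active means signal gain over DMSO baseline.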 The method in brief: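 Fluorescence gain from complemented reporter fragments on ER-beta LBD homodimer in HEK293T was quantified against DMSO controls after 8 h treatment, fixation in 4% formaldehyde and Draq5 staining.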

Test [9] deals with Androgen Receptor/SRC-1 Co-activator, AR (gene 367) (UniProt P10275). Kind of test: OT_AR_ARSRC1_0960: Odyssey Thera (OT) 16-hour HEK293T Protein-Complementation Assay for Androgen Receptor/SRC-1 Co-activator (AID 2283353).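 Note: actives raise the signal above DMSO so potency reflects increased AR and SRC-1 complex.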 The method, boiled down: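 Sixteen-hour cell assay: Venus halves fused to AR and SRC-1 in HEK293T report binding. Images at 488/635 nm give an N/C ratio in the 488 nm channel over ≥400 cells, analysed as signal increase over DMSO.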
Chain of Androgen Receptor/SRC-1 Co-activator, AR (gene 367) (P10275 whole entry, looked up, the tested form may be a part): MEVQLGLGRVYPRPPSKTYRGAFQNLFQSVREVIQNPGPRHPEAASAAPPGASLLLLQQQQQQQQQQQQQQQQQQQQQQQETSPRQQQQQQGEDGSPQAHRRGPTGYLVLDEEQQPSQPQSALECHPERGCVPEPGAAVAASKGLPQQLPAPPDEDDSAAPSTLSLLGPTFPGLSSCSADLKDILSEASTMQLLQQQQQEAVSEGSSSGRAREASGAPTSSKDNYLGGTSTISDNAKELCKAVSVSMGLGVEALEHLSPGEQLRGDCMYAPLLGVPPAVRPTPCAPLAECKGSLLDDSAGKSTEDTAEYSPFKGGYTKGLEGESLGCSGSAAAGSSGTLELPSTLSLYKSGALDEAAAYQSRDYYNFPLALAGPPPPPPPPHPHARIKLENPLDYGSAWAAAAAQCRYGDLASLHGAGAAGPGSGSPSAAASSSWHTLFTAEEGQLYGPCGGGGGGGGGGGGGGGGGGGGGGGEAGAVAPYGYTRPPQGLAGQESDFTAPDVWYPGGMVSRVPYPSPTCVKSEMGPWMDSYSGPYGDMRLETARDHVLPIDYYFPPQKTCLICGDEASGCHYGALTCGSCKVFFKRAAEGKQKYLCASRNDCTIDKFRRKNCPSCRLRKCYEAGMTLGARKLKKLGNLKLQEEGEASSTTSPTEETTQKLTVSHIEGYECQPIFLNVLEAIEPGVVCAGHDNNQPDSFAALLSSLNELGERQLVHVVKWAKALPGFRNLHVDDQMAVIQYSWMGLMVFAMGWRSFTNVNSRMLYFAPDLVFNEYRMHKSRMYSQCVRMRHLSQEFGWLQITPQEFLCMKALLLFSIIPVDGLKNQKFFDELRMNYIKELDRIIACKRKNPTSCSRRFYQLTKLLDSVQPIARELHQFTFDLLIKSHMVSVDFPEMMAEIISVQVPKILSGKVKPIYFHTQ

The target is the same in test [10]. In words: OT_AR_ARSRC1_0480: Odyssey Thera (OT) 8-hour HEK293T Protein-Complementation Assay for Androgen Receptor/SRC-1 Co-activator (AID 2283354).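 Note: hits raise the complementation signal above DMSO so AC50 marks enhancers.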 The method, boiled down:
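After 8 h dosing, stably expressing HEK293T cells with split-Venus AR/SRC-1 fusions were imaged (488, 635nm). The 488nm N/C ratio per image gave the endpoint, analysed in the positive direction against DMSO.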

Test [11] has as its target human Peroxisome Proliferator-activated Receptor alpha (PPARa), PPARA (gene 5465) (UniProt Q07869). In words: NVS_NR_hPPARa: NovaScreen (NVS) Nuclear Receptor Binding Assay for human Peroxisome Proliferator-activated Receptor alpha (PPARa) (AID 2283359).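 Note: activity means loss of TR-FRET signal versus DMSO baseline.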 The method, boiled down:
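One-hour incubation, cell-free extracted protein, TR-FRET binding readout; signal loss vs DMSO scored. Screen: 25 uM duplicates, confirmatory dose series for actives.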

Test [12] has as its target rat Androgen Receptor (AR), Ar (gene 24208) (UniProt P15207). In words: NVS_NR_rAR: NovaScreen (NVS) Nuclear Receptor Binding Assay for rat Androgen Receptor (AR) (AID 2283366). The method in brief: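 Actives from a duplicate single-concentration (25 uM) primary run went on to concentration series. Displacement of radioligand was counted by filtration and scintillation, 18 h post-dose, using prostate extracts from testosterone-pretreated rats, with DMSO as baseline.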

The target in the next test is PGR (gene 5241) (UniProt P06401). Kind of test: NVS_NR_hPR: NovaScreen (NVS) Nuclear Receptor Binding Assay for human Progestron Receptor (PR) (AID 2283360).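 Note: active means loss of bound radioligand signal versus DMSO baseline.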 The method in brief: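 T47D lysate; tritiated or iodinated radioligand; scintillation count at 18 h. DMSO = negative control/baseline. Primary: 25 uM, duplicate. Secondary: concentration series for actives.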

The target of test [13] is rat Mineralocorticoid Receptor (MR), Nr3c2 (gene 25672) (UniProt P22199). In words: NVS_NR_rMR: NovaScreen (NVS) Nuclear Receptor Binding Assay for rat Mineralocorticoid Receptor (MR) (AID 2283355). The method, boiled down:
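Single-concentration duplicate screen (25 uM) of radioligand binding in adrenalectomized rat brain supernatant; scintillation detection 24 h after dosing. Positive and negative controls ran on each plate, and confirmed actives went to concentration-response.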

The subject of test [14] is guinea pig Dopamine Transporter (DAT), gene 100714898. In words: NVS_TR_gDAT: NovaScreen (NVS) Transporter Assay for guinea pig Dopamine Transporter (DAT) (AID 2283369).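 Note: active compounds lower bound radioligand signal relative to DMSO.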 The method, boiled down: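 Scintillation counts of filter-retained radioligand report binding to guinea pig striatal membranes after 2 h. Activity scored as signal loss relative to DMSO, first at 25 uM in duplicate, then in concentration series to 50 uM.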

Test [15] has as its target human Dopamine Transporter (DAT), SLC6A3 (gene 6531) (UniProt Q01959). Kind of test: NVS_TR_hDAT: NovaScreen (NVS) Transporter Assay for human Dopamine Transporter (DAT) (AID 2283374).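 Note: activity means loss of bound radioligand signal relative to DMSO.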 The method in brief: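 Extracted human SLC6A3 protein incubated 1 h with radioligand and test chemical; bound fraction separated on filters and counted. Single 25 uM duplicate screen preceded concentration-response follow-up; positive and negative controls on every plate.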

For test [16], the target named is rat Serotonin Transporter (SERT), Slc6a4 (gene 25553) (UniProt P31652). Kind of test: NVS_TR_rSERT: NovaScreen (NVS) Transporter Assay for rat Serotonin Transporter (SERT) (AID 2283375). The method in brief:
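Filtration-based radiodetection quantified loss of specific radioligand binding in rat forebrain membranes after 1 hour of chemical exposure, relative to DMSO. Chemicals were first tested in duplicate at 25 uM.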

Values joined by “and” are separate entries in the source; they are usually repeats but may differ in a detail not shown here. Equal entries are not always repeated. Records with an inconclusive call do not appear. Active and inactive are the calls of the source. Rule for the calls: active = hit-call score of the fitted dose curve at least 0.9, where 1 is the maximum; inconclusive = response in the unintended direction; inactive = score below 0.9.

Chain of Retinoic acid receptor alpha (Homo sapiens) (P10276 whole entry, looked up): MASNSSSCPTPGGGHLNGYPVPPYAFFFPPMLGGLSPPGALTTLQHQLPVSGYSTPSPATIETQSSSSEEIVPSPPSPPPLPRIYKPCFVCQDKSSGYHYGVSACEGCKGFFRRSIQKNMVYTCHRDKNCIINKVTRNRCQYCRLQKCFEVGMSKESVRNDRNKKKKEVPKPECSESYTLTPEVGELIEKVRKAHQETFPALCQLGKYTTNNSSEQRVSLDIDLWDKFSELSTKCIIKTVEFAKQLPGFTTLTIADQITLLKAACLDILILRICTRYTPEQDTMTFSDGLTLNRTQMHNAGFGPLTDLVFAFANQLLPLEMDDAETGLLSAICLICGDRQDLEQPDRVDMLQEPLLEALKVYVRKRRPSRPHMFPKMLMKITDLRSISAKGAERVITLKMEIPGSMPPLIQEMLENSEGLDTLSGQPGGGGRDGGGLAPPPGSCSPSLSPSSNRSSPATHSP
Chain of Glucocorticoid receptor (Homo sapiens) (P04150 whole entry, looked up): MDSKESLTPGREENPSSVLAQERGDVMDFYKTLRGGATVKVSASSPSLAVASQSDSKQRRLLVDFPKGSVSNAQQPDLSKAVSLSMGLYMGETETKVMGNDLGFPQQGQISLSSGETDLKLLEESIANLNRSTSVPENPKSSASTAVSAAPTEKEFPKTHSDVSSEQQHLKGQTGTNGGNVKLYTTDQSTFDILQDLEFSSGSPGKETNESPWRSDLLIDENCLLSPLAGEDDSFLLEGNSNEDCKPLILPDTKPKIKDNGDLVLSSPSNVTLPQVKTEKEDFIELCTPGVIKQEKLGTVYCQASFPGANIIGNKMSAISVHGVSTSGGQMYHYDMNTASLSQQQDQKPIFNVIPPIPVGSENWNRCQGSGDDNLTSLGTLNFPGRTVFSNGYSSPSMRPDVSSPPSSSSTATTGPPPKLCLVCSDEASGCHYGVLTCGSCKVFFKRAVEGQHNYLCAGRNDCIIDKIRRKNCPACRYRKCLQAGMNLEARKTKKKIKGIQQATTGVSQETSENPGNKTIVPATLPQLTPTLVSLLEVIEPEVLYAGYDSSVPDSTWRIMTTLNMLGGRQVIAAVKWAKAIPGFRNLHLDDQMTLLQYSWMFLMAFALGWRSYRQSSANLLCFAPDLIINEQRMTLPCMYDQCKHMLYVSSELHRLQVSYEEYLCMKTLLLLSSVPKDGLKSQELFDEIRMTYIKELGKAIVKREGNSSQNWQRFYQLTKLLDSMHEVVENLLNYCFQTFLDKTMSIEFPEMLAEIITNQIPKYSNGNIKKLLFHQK
T1 sequence (P03372 whole entry, looked up): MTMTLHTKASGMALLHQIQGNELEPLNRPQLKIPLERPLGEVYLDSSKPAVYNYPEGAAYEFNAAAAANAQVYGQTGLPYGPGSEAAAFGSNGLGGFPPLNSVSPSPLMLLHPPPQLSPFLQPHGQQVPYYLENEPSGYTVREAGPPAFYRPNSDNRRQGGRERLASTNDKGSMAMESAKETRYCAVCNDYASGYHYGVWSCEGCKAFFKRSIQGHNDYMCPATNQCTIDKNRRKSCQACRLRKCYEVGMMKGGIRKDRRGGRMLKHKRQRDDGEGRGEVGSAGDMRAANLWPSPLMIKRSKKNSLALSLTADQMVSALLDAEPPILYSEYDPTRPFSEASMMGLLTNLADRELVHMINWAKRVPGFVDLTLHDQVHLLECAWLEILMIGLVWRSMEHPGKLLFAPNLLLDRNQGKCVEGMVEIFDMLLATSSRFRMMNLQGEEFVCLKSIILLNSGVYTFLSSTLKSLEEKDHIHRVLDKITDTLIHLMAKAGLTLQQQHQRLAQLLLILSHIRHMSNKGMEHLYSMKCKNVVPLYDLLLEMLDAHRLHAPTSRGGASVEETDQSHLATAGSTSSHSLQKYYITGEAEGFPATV
T1 sequence (Q92731 whole entry, looked up): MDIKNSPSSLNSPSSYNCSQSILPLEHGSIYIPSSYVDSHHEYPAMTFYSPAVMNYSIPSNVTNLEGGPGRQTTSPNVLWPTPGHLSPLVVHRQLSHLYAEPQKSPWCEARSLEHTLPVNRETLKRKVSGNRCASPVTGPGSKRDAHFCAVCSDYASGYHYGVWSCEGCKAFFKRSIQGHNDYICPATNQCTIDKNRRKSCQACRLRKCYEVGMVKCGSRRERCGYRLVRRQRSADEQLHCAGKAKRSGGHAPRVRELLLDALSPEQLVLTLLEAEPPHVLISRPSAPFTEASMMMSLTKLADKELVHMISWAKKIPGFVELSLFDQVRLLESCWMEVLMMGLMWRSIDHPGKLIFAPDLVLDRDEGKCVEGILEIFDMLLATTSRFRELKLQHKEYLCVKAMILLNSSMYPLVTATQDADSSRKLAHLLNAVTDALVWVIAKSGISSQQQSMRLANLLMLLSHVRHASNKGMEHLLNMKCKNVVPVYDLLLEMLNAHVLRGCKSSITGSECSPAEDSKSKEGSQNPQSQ
Chain of Estrogen receptor beta (Homo sapiens) (Q92731 whole entry, looked up, the tested form may be a part): as the sequence (Q92731 whole entry, looked up) above
Chain of human Norepinephrine Transporter (NET), SLC6A2 (gene 6530) (P23975 whole entry, looked up): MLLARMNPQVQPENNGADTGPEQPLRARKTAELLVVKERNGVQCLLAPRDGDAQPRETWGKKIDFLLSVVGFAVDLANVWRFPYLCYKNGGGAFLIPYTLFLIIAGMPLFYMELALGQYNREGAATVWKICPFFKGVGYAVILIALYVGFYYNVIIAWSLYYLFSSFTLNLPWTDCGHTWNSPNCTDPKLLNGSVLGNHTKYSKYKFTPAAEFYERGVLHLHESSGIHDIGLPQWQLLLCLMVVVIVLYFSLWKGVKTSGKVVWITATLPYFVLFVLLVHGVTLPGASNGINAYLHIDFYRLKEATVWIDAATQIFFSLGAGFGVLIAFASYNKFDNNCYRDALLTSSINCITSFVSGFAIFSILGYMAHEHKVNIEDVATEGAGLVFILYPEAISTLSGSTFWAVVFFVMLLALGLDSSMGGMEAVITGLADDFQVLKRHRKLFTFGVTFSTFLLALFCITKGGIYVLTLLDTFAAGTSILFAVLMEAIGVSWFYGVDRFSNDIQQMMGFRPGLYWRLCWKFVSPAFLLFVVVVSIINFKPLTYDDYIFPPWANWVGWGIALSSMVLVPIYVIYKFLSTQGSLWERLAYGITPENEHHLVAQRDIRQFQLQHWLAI
Chain of human Peroxisome Proliferator-activated Receptor alpha (PPARa), PPARA (gene 5465) (Q07869 whole entry, looked up): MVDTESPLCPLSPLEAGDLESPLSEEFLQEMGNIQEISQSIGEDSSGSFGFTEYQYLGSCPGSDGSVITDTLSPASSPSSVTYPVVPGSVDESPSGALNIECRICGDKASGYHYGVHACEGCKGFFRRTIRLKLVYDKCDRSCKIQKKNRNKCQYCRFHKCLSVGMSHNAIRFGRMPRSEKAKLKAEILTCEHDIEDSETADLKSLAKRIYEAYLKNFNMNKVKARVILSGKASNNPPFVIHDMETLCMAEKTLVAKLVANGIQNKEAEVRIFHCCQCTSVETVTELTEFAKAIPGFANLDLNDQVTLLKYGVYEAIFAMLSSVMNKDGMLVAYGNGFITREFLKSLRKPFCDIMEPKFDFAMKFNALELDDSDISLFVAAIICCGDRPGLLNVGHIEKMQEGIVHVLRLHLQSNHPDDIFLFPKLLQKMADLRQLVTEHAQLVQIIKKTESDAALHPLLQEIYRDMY

Consider `CCCCC(CC)CCC(CC(C)C)OS(=O)(=O)O` (configuration not stated), for which the outcome in test [1], in test [2] and in [3] was inactive. Moreover, the AC50 in test [4] was 2.49 µM (active); in test [5], 8.17 µM (active) and 6.89 µM (active).

Take `O=C(Nc1ccccc1SSc1ccccc1NC(=O)c1ccccc1)c1ccccc1`: the AC50 in test [6] is 11.3 µM (active). For the same molecule, in test [7], the molecule was classed as inactive.

With `CCOC(=O)CC`, the outcome in test [2] and in test [8] was inactive.

As for `CC(C)c1ccc2c(C(C)C)cc(C(C)C)c(S(=O)(=O)O)c2c1`, the result in test [9] and in test [10] was inactive. Also, the AC50 in test [3] was 12.9 µM (active); in test [11], 7.37 µM (active); in test [6], 10.9 µM (active); in test [4], 0.393 µM (active); in [12], 7.33 µM (active); in test [5], 4.01 µM (active).

`Cc1cc(C)c(C)cc1C`: the call in test [11] was inactive.

Take `CN(C)c1ccc(N=Nc2ccccc2C(=O)O)cc1`: the outcome in [2] and in test [8] was inactive.

On to `CO[Si](CCC1CCC2OC2C1)(OC)OC` (configuration not stated), for which, in the test with PGR (gene 5241), the outcome was inactive.

With `CCCCCCCCO[C@@H]1O[C@H](CO)[C@@H](O)[C@H](O)[C@H]1O`, the outcome in test [2] and in test [8] was inactive. In addition, the AC50 in test [5] was 36.5 µM (active).

Regarding `NC(=O)N=NC(N)=O`, the result in [2] and in test [8] was inactive.

On to `C#CC1(O)CC[C@H]2[C@@H]3CCC4=CCCC[C@@H]4[C@H]3CC[C@@]21C` (some centres not stated), for which the call in [13] was inactive. Besides, the AC50 with PGR (gene 5241) was 39.6 µM (active); in test [6] it was 5.07 µM (active).

With `CC(CC=O)CCCC(C)(C)O` (configuration not stated), the molecule was called inactive in [9] and in test [10].

As to `CCCCCCCC/C=C\CCCCCCCC(=O)OCCO`, the outcome in [2], in test [8], in test [3], in test [4] and in [5] was inactive. In addition, the AC50 in test [11] is 12.5 µM (active).

In the case of `O=C1C(N(CO)C(=O)NCO)N(CO)C(=O)N1CO` (configuration not stated), the outcome in [2] and in test [8] was inactive.

For the molecule `CC(C)C1=CC2=CC[C@@H]3[C@](C)(CCC[C@@]3(C)C(=O)O)[C@H]2CC1`, in [4], the concentration at half-maximal activity (AC50) is 16 µM (active). Further, in test [5], the molecule was classed as inactive.

`c1ccc2c(c1)ccc1ncccc12`: the concentration at half-maximal activity (AC50) in [14] is 34.7 µM (active); in test [15] it was 16.4 µM (active); in test [7] it was 7.22 µM (active).

Consider `CCCCC/C=C\CCC=O`, for which the outcome in test [9], in test [10] and in [5] was inactive.

For `NC(=O)c1ccccc1O`, the result in test [2] and in test [8] was inactive.

Regarding `COc1ccc2nc(N)sc2c1`, the call in [14] was inactive. In addition, the half-maximal activity concentration (AC50) in test [7] was 9.9 µM (active).

For `CCN(CCC#N)c1ccc(N=Nc2c(Cl)cc([N+](=O)[O-])cc2Cl)cc1`, the AC50 was 6.24 µM (active) in test [3], 25 µM (active) in [6], 0.433 µM (active) in [4] and 13.4 µM (active) in [5].

Take `C1CN(SSN2CCOCC2)CCO1`: the molecule was classed as inactive in test [4] and in [5].

Take `CC(C)(c1cc(Br)c(OCCO)c(Br)c1)c1cc(Br)c(OCCO)c(Br)c1`: the molecule was called inactive in test [13]. For the same molecule, the AC50 in [16] was 2.88 µM (active).

For `CCO[Si](C)(OCC)OCC`, the result in test [2] and in [8] was inactive.

In the case of `c1ccc2c(c1)ccc1cc3c(ccc4ccccc43)cc12`, the result in [6] was inactive.
